The results in this text go back to PubChem BioAssay (NCATS).

Molecules are shown by their SMILES. Results filed as inconclusive are left out. Active and inactive are the calls of the source. The call rests on the fitted dose curve; in most records, active means well fitted curve in the direction sought with a large enough effect; inconclusive means small, poorly fitted or top-dose-only effect, or another doubt; inactive means no such curve, though single readings can be large; an effect the other way counts as inactive or inconclusive.

The test system of test [1] is Nanoluciferase (engineered Oplophorus gracilirostris luciferase). In words: Primary Nanoluciferase (NLuc) qHTS assay for identification of artifact compounds. (AID 1845222). Further: series mostly up to about 54 µM. In a few lines: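 Compounds are pinned into diluted (1:55) conditioned medium of NLuc-expressing S16 cells and held 15 min at room temperature protected from light. Nano-Glo substrate follows, and luminescence is read 5 min later.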

Test [2] in a line: Primary redox qHTS assay for identification of artifact compounds. (AID 1845223). The method, boiled down: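 Redox-cycling detection via DTT (250 uM final) oxidation coupled to Amplex Red (25 uM)/HRP (250 mU/mL) in HBSS. 15 min preincubation plus 30 min after DTT, room temperature. Ex/Em 525/598 nm; 4-parameter Hill fit against DMSO and 10 uM DA3003.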
In general terms: Quantitative high-throughput screening tests each substance at several concentrations.

Test [3] in a line: Quantitative High-Throughput drug screen in 47 multiple myeloma cell lines against the NCATS MIPE library collection: FR4_PLB cell viability assay (AID 1918924; further: nearly all actives have a fitted effect of over 35% in size; further: potency means the concentration at half of the fitted maximal effect). The method, boiled down:
(§1)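 Approved and investigational drugs from MIPE 4.0 were added by pin tool to 500 cells per well. After 48 hours at 37C, ATP-based CellTiter-Glo luminescence indicated remaining viability.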

Test [4] can be described thus: Quantitative High-Throughput drug screen in 47 multiple myeloma cell lines against the NCATS MIPE library collection: Delta47_JCRB cell viability assay (AID 1918925; further: nearly all actives have a fitted effect of over 45% in size; further: potency means the concentration at half of the fitted maximal effect). The method, boiled down:
(§2)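 Inhibition of cell viability is measured here. Each line was plated at 500 cells per well, treated with MIPE 4.0 drugs, kept 48 hours at 37C, then assayed for ATP content by CellTiter-Glo luminescence.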

Test [5] in a line: Quantitative High-Throughput drug screen in 47 multiple myeloma cell lines against the NCATS MIPE library collection: EJM_DSMZ cell viability assay (AID 1918926; further: nearly all actives have a fitted effect of over 30% in size; further: potency means the concentration at half of the fitted maximal effect). In a few lines: as §2
The nature of test [6]: Quantitative High-Throughput drug screen in 47 multiple myeloma cell lines against the NCATS MIPE library collection: AMO1_DSMZ cell viability assay (AID 1918927; further: nearly all actives have a fitted effect of over 30% in size; further: potency means the concentration at half of the fitted maximal effect). The method, boiled down:
as §2

The nature of test [7]: Quantitative High-Throughput drug screen in 47 multiple myeloma cell lines against the NCATS MIPE library collection: ARP1_JJKsccF8 cell viability assay (AID 1918928; further: nearly all actives have a fitted effect of over 40% in size; further: potency means the concentration at half of the fitted maximal effect). In a few lines:
(§3)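 CellTiter-Glo luminescence after 48 h exposure gives viability, scaled between DMSO-only (100%) and media-only (0%) controls. Library compounds are pinned onto 500 myeloma cells per well, incubated at 37C with 5% CO2.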

The nature of test [8]: Quantitative High-Throughput drug screen in 47 multiple myeloma cell lines against the NCATS MIPE library collection: ARD_JJKsccE7 cell viability assay (AID 1918929; further: potency means the concentration at half of the fitted maximal effect). The method, boiled down: as §2
Test [9] is described as follows: Quantitative High-Throughput drug screen in 47 multiple myeloma cell lines against the NCATS MIPE library collection: Karpas620_DSMZ cell viability assay (AID 1918959). Further: nearly all actives have a fitted effect of over 30% in size. Further: potency means the concentration at half of the fitted maximal effect. The method, boiled down: as §1
Test [10] can be described thus: Quantitative High-Throughput drug screen in 47 multiple myeloma cell lines against the NCATS MIPE library collection: KMM1_JCRB cell viability assay (AID 1918960). Further: nearly all actives have a fitted effect of over 30% in size. Further: potency means the concentration at half of the fitted maximal effect. In a few lines:
as §3

With `CNC(=O)c1cc(Oc2ccc(NC(=O)Nc3ccc(Cl)c(C(F)(F)F)c3)cc2)ccn1`, in test [1], the outcome was inactive. In addition, in [2], the Potency result is “inactive”. The Potency in test [3] is 20.9 µM (active); in [4], 16.6 µM (active); in [5] it was 18.7 µM (active); in test [6], 5.26 µM (active); in [7], 23.5 µM (active); in [8], 2.64 µM (active). The Potency in test [9] is 3.32 µM (active); in [10], 2.96 µM (active).

Regarding `O=C(O)C1CCCN(CCC=C(c2ccccc2)c2ccccc2)C1` (stereo unspecified), the Potency result in [3], in [4], in [5], in [6], in test [7] and in test [8] was “inactive” throughout. Further, the Potency result in [9] and in test [10] was “inactive” each time.

On to `CC[C@H](NC(C)C)[C@H](O)c1ccc(O)c2[nH]c(=O)ccc12`, for which the Potency entry in test [3], in [4], in [5], in test [6], in [7] and in [8] was “inactive” each time. Moreover, the Potency entry in test [9] was “inactive”.

Turning to `COc1cc([C@@H]2c3cc4c(cc3[C@H](O)[C@H]3COC(=O)[C@H]23)OCO4)cc(OC)c1OC`, the Potency result in test [3], in [4], in test [5], in test [6], in [7] and in test [8] was “inactive” each time. Moreover, the Potency entry in test [9] is “inactive”. For the same molecule, the Potency in test [10] is 0.001 µM (active).

With `CCN(CC)CC#CCOC(=O)C(O)(c1ccccc1)C1CCCCC1` (stereo unspecified), the Potency entry in [3], in test [4] and in test [5] was “inactive” each time.

Turning to `Cc1noc(NS(=O)(=O)c2ccc(N)cc2)c1C`, the Potency result in test [3], in [4], in test [5], in test [6], in [7] and in test [8] was “inactive” each time. For the same molecule, the Potency entry in test [9] and in test [10] was “inactive” each time.

For `CCCc1cc(C(N)=S)ccn1`, the Potency entry in [3], in test [4], in [5], in test [6], in [7] and in test [8] was “inactive” in each case. In addition, the Potency entry in test [9] and in test [10] was “inactive” in each case.

For the molecule `O=P(O)(O)C(O)(Cc1cccnc1)P(=O)(O)O`, the outcome in test [1] was inactive. For the same molecule, the Potency entry in test [2], in test [3], in [4], in test [5], in [6] and in test [9] was “inactive” throughout. Moreover, in [10], the Potency result is “inactive”.

For `O=C(NCC1CN(c2ccc(N3CCOCC3=O)cc2)C(=O)O1)c1ccc(Cl)s1` (stereo unspecified), the outcome in test [1] was inactive. For the same molecule, the Potency result in test [2] and in test [5] was “inactive” in each case. Also, the Potency in test [8] is 23.5 µM (active).

For the molecule `CN(C)CCc1c[nH]c2ccc(C[C@H]3COC(=O)N3)cc12`, the call in test [1] was inactive. Also, the Potency entry in test [2], in [3], in test [4], in test [5], in test [6] and in test [7] was “inactive” in each case. Moreover, the Potency entry in test [8] and in test [9] was “inactive” in each case.

`COC(c1ccccc1)(c1ccccc1)[C@H](Oc1nc(C)cc(C)n1)C(=O)O`: the Potency entry in test [3], in [4], in test [5], in [6], in test [7] and in test [8] was “inactive” throughout. The Potency result in test [9] and in test [10] was “inactive” throughout.

Consider `CCOC(=O)c1ccc(OC(=O)CCCCCN=C(N)N)cc1`, for which the Potency entry in [3], in [4], in test [5], in test [6], in [7] and in [8] was “inactive” throughout. Besides, the Potency entry in test [9] and in test [10] was “inactive” throughout.

`COc1cc2nc(N3CCCN(C)CC3)nc(NC3CCN(Cc4ccccc4)CC3)c2cc1OC`: the Potency in test [3] was 5.26 µM (active); in [4] it was 2.09 µM (active); in [5], 9.35 µM (active); in test [6], 7.43 µM (active); in test [7], 8.33 µM (active); in test [8] it was 8.33 µM (active). In addition, the Potency is 3.72 µM (active) in [9] and 7.43 µM (active) in test [10].

On to `C[C@@H]1C[C@H]2[C@@H]3CCC4=CC(=O)C=C[C@]4(C)[C@@]3(Cl)[C@@H](O)C[C@]2(C)[C@@]1(OC(=O)c1ccco1)C(=O)CCl`, for which the Potency is 26.4 µM (active) in [3], 2.96 µM (active) in test [4], 4.69 µM (active) in test [5] and 1.48 µM (active) in test [6].

On to `CN(C)CCc1c[nH]c2ccc(CS(=O)(=O)N3CCCC3)cc12`, for which the Potency entry in test [3], in [4], in test [5], in [6] and in test [7] was “inactive” in each case.

For `Oc1c(Cl)cc(Cl)c2cccnc12`, the Potency in test [3] is 18.7 µM (active); in test [4], 23.5 µM (active); in test [5] it was 6.62 µM (active); in test [6], 10.5 µM (active); in test [7] it was 26.4 µM (active); in test [8] it was 18.7 µM (active). Besides, the Potency in test [9] is 3.72 µM (active).

For `CCN1CCCC1CNC(=O)c1cc(S(N)(=O)=O)ccc1OC` (stereo unspecified), the Potency entry in [3], in test [4], in test [5], in test [6], in test [7] and in [8] was “inactive” throughout. The Potency result in test [10] was “inactive”.

As for `NCCCC(O)(P(=O)(O)O)P(=O)(O)O`, the Potency result in test [3], in test [4], in [5], in [6], in test [8] and in test [9] was “inactive” in each case. Moreover, the Potency result in [10] was “inactive”.

As for `CC1=CC(=O)c2ccccc2C1=O`, the Potency in [3] is 26.4 µM (active); in [4], 16.6 µM (active); in test [5] it was 20.9 µM (active); in [7], 16.6 µM (active). Moreover, the Potency entry in test [8] and in test [10] was “inactive” throughout.

For the molecule `CN(C)c1ccc(C(=C2C=CC(=[N+](C)C)C=C2)c2ccc(N(C)C)cc2)cc1`, the Potency in test [3] was 0.132 µM (active); in [4], 0.0105 µM (active); in test [5], 0.148 µM (active); in test [7], 0.166 µM (active); in [8], 0.526 µM (active).

Consider `O=S(=O)(O)CCS`, for which the Potency entry in [3], in [4], in [5], in [7], in [9] and in test [10] was “inactive” throughout.

For the molecule `C[C@@H](NCCCc1cccc(C(F)(F)F)c1)c1cccc2ccccc12`, the Potency entry in test [3], in test [4], in [5], in [7] and in test [10] was “inactive” in each case.

As for `NC(=O)c1cccc(N)c1`, the Potency result in [3], in test [4], in [5], in [6], in [7] and in test [9] was “inactive” throughout. Besides, the Potency entry in [10] was “inactive”.
